Experimental data from publication PMC5540273 (PLoS ONE, 2017).
Values joined by “and” are separate entries in the source; they are usually repeats but may differ in a detail not shown here. Equal values may be shown once. Read-outs that look alike come from different tables or passages of the source.

Tests used:
AAK1 = conditions: concentration: 1 μM, replicates: in singlicate; n = 1
ABL1-nonphosphorylated = conditions: concentration: 1 μM, replicates: in singlicate, n = 1
ABL1-phosphorylated = conditions: concentration: 1 μM, replicates: in singlicate, n = 1
YSK4 = test system: T1, YSK4
T1 construct: gene MAP3K19

p38-alpha = test system: T2, p38-alpha
T2 construct: gene MAPK14

[1] = test system: TYK2(JH2domain-pseudokinase)
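Throughout, for %Inh: KINOMEscan kinase panel screen.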
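Throughout, for Kd: kd values determined as follow-up on hits from a single-replicate KINOMEscan panel screen.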

Structure (SMILES): CCCc1ccc(S(=O)(=O)NC2CCN(c3ccnc(Nc4ccc(OC)cc4)n3)C2)cc1 (centres unmarked) [GSK1379737]
- Kd (ULK1): > 10 µM
- %Inh (AAK1): 0%
- %Inh (ABL1-nonphosphorylated): 0%
- %Inh (ABL1-phosphorylated): 0%

Structure (SMILES): CCC(CC)(CC)n1cnc2c(N)ncnc21 [SKF-97620]
- Kd (TNIK): > 10 µM
- %Inh (AAK1): 0%
- %Inh (ABL1-nonphosphorylated): 27%
- %Inh (ABL1-phosphorylated): 6%

Structure (SMILES): CC(C)(C)OC(=O)NC1CCCN(c2cc(-c3ccc4c(N)n[nH]c4c3)nc(N)n2)C1 (centres unmarked) [GSK2286096]
- Kd (TSSK3): > 10 µM
- %Inh (AAK1): 60%
- %Inh (ABL1-nonphosphorylated): 0%
- %Inh (ABL1-phosphorylated): 0%

Structure (SMILES): CCc1nc(-c2cccc(C)c2)c(-c2ccnc(NC(=O)c3ccccc3)c2)s1
- %Inh (AAK1): 2%
- %Inh (ABL1-nonphosphorylated): 24%
- %Inh (ABL1-phosphorylated): 0%

Structure (SMILES): COc1ccc(-c2nc3n(c2-c2ccncc2)CCC3)cc1 [SKF-104493]
- Kd (YSK4): > 10 µM
- Kd (p38-alpha): 0.22 µM and 0.13 µM
- %Inh (AAK1): 0%
- %Inh (ABL1-nonphosphorylated; 1 µM): 51% and 2%
- %Inh (ABL1-phosphorylated; 1 µM): 20% and 0%

Structure (SMILES): CS(=O)(=O)CCNCc1ccc(-c2ccc3ncnc(Nc4ccc(OCc5ccccc5)c(Cl)c4)c3c2)o1.Cl [GW574783]
- %Inh (AAK1): 13%
- %Inh (ABL1-nonphosphorylated): 0%
- %Inh (ABL1-phosphorylated): 0%

Structure (SMILES): Cn1ccc2ncnc(Oc3ccc(NC(=O)Nc4cccnc4)c(Cl)c3)c21
- %Inh (AAK1): 19%
- %Inh (ABL1-nonphosphorylated): 23%
- %Inh (ABL1-phosphorylated): 0%

Structure (SMILES): CS(=O)(=O)CCNCc1nc(-c2ccc3ncnc(Nc4ccc(OCc5cccc(F)c5)c(Cl)c4)c3c2)cs1.Cl [GW583340]
- Kd (TXK): > 10 µM
- Kd (ZAK): > 10 µM
- %Inh (AAK1): 19%
- %Inh (ABL1-nonphosphorylated): 0%
- %Inh (ABL1-phosphorylated): 0%

Structure (SMILES): COc1ccc(-c2oc3ncnc(N)c3c2-c2ccc(OC)cc2)cc1 [SB-589132]
- Kd [1]: 1.6 µM
- %Inh (AAK1): 6%
- %Inh (ABL1-nonphosphorylated): 21%
- %Inh (ABL1-phosphorylated): 10%
